Assay [1] in a line: Nuclear factor erythroid 2-related factor 2/antioxidant responsive element (Nrf2/ARE) small molecule agonists: qHTS cell viability counter screen in human keratinocytes (AID 1919968; active = well fitted cell-killing curve with a large enough effect in the repeat runs; also: nearly all actives have a fitted effect of over 55% in size). Put shortly:
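Cells of the KeratinoSens line were plated at 1,500 per well and left for 5 h before compound transfer from DMSO stocks. After a 23 h incubation (37 C, 5% CO2), CellTiter-Fluor was added. Signal was taken as fluorescence intensity 1 h later.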

Assay [2] in a line: Nuclear factor erythroid 2-related factor 2/antioxidant responsive element (Nrf2/ARE) small molecule agonists: luciferase reporter gene qHTS assay in human keratinocytes (AID 1919969). Also: nearly all actives have a fitted effect of over 35% in size. Also: potency is read from the fitted curve at half-maximal effect.
Assay [3] deals with Gonadotropin-releasing hormone receptor (Homo sapiens) (UniProt P30968). Briefly: Human gonadotropin-releasing hormone receptor (GnRHR) small molecule agonists, calcium flux assay in GnRHR-HEK293 cells (AID 1920063). Also: nearly all actives have a fitted effect of over 35% in size. Put shortly: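 Compounds dissolved in DMSO are pin-transferred onto dye-loaded GnRHR-HEK293 cells, which were seeded 18 h before at 37 C/5% CO2. Calcium signal is read as fluorescence intensity at 1 s intervals for 3 min.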

Assay [4] in a line: G protein-coupled receptor (GPCR) small molecule agonists, calcium flux assay: HEK293 wild type cell line counter screen (AID 1920065). Put shortly:
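Tox21 10K compounds, 15 concentrations each in triplicate, pin-transferred in DMSO onto dye-loaded cells; kinetic read at 480/540 nm for 3 min, 1 s intervals.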

A short description of assay [5]: p53 small molecule agonists, cell-based qHTS assay with human liver microsomes (AID 1963577).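 Also: p53 response element beta-lactamase reporter cells with liver microsomes plus NADPH.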 Put shortly:
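With metabolic activation: human liver microsomes (0.5 mg/mL final) plus NADPH (0.5 mg/mL final) added alongside compounds to p53RE-bla cells; 16 h 37 C exposure; beta-lactamase read by LiveBLAzer fluorescence.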

The nature of assay [6]: p53 small molecule agonists, cell-based qHTS assay with rat liver microsomes (AID 1963578). Put shortly:
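Metabolic activation by rat liver microsomes and NADPH, each 0.5 mg/mL final, added right after compounds to p53RE-bla reporter cells (4,000/well, plated 5 h earlier). 16 h at 37 C, then LiveBLAzer substrate for 2 h at room temperature in the dark; fluorescence read-out.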

The nature of assay [7]: p53 small molecule agonists, cell-based qHTS assay with human liver microsomes: qHTS cell viability counter screen (AID 1963579). Also: nearly all actives have a fitted effect of over 45% in size. Put shortly: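 Metabolic activation used human liver microsomes and NADPH, both 0.5 mg/mL final, over 16 hours at 37 C on p53RE-bla cells (4,000/well). Cytotoxicity measured by CellTiter-Glo luminescence, 30 min at room temperature.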
Assay [8] in a line: p53 small molecule agonists, cell-based qHTS assay with rat liver microsomes: qHTS cell viability counter screen (AID 1963580). Also: nearly all actives have a fitted effect of over 45% in size. Put shortly: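 After the beta-lactamase ratio was read, CellTiter-Glo was added to the same wells and luminescence measured at 30 min; cells had been treated 16 h at 37 C with compounds, rat liver microsomes and NADPH (0.5 mg/mL final each).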
Assay [9] can be described thus: p53 small molecule agonists, cell-based qHTS assay: qHTS cell viability counter screen (AID 1963581). Also: nearly all actives have a fitted effect of over 45% in size. Put shortly: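 ATP content measured by luminescence in HCT-116 p53RE-bla cells treated 16 h at 37 C, same wells as the reporter screen.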
Assay [10] has as its target 5-hydroxytryptamine receptor 2A (Homo sapiens) (UniProt P28223). The experiment in a line: 5-hydroxytryptamine receptor 2A (HTR2A) small molecule antagonists, cell-based qHTS assay (AID 1963586). Also: nearly all actives have a fitted effect of over 45% in size. Put shortly:
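CHO cells stably expressing human HTR2A were plated for 18 h at 37 C, then loaded with calcium dye for 1 h. Compounds were preincubated 5 min at room temperature before DOI (4 nM solution) was added. Kinetic fluorescence was read for 3 min.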

Assay [11] has the same target. Briefly: 5-hydroxytryptamine receptor 2A (HTR2A) small molecule agonists, cell-based qHTS assay (AID 1963587). Also: nearly all actives have a fitted effect of over 30% in size. Put shortly: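 CHO cells stably expressing human HTR2A, plated 18 h, loaded with calcium dye 1 h at 37 C. Agonist mode: compounds added and intracellular calcium fluorescence recorded kinetically for 2 min at 1 sec intervals.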
Assay [12] deals with Muscarinic acetylcholine receptor M1 (Homo sapiens) (UniProt P11229). Briefly: Cholinergic receptor muscarinic 1 (CHRM1) small molecule agonists, cell-based qHTS assay (AID 1963589). Also: nearly all actives have a fitted effect of over 35% in size. Put shortly: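 Homogeneous fluorescence calcium flux, agonist mode. Human M1-expressing CHO cells; compound dosed at 15 concentrations, three independent runs; signal sampled every 1 sec.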
Assay [13] addresses Beta-2 adrenergic receptor (Homo sapiens) (UniProt P07550). The experiment in a line: Adrenergic beta2 receptor (ADRB2) small molecule antagonists, cell-based qHTS assay (AID 1963592). Also: series mostly up to about 92 µM; nearly all actives have a fitted effect of over 50% in size. Put shortly: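 Assay format: CHO-ADRB2 cells, 18-20hr seeding at 37C/5% CO2, then compound plus 1nM isoproterenol agonist mix for 0.5hr RT. Homogeneous time-resolved fluorescence cAMP detection after 1hr, expressed as 665/615 nm ratio.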

In assay [14] the target is D(2) dopamine receptor (Homo sapiens) (UniProt P14416). The experiment in a line: Dopamine D2 receptor (DRD2) small molecule agonists, cell-based qHTS assay (AID 1963594). Also: nearly all actives have a fitted effect of over 35% in size. Put shortly:
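HEK293 cells stably expressing human DRD2, pre-treated with PDE inhibitor Ro20-1724 (0.1 mM final) and compound 10 min at room temperature, then stimulated with NKH477 (200nM […]) for 30 min. cAMP read by HTRF (665/620 nm).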

Assay [15] shares this target. Briefly: Dopamine D2 receptor (DRD2) small molecule antagonists, cell-based qHTS assay (AID 1963595; active = well fitted inhibition curve with a large enough effect in the signal ratio in the repeat runs, with a control signal flat; the % refers to the signal ratio). Put shortly:
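HEK293 cells stably expressing DRD2, preincubated with 0.1 mM Ro20-1724 and compounds 10 min, were stimulated with 200 nM NKH477 plus 12 nM quinpirole for 30 min at room temperature; cAMP measured by HTRF (665/620 nm).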

A short description of assay [16]: p53 small molecule agonists, cell-based qHTS assay (AID 1963582; active = well fitted activation curve with a large enough effect in the signal ratio in the repeat runs, not every such curve was filed as active; the % refers to the signal ratio). Put shortly:
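16 h compound exposure (37 C) of p53 response element–bla cells, preceded by 5 h recovery at 37 C/5% CO2; read-out via LiveBLAzer B/G FRET substrate, 2 h RT, fluorescence intensity.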

Assay [17] deals with Muscarinic acetylcholine receptor M1 (Homo sapiens) (UniProt P11229). Briefly: Cholinergic receptor muscarinic 1 (CHRM1) small molecule antagonists, cell-based qHTS assay (AID 1963588). Also: nearly all actives have a fitted effect of over 40% in size. Put shortly: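 Compounds were tested at 15 concentrations in three independent runs. Dye-loaded CHRM1-CHO cells were exposed 5 min at room temperature before stimulation by acetylcholine added at 50nM. Intracellular calcium was read kinetically on FDSS for 3 min.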

Assay [18] is described as follows: cAMP Responsive Elements (CRE) small molecule agonists, cell-based qHTS assay (AID 1963590). Put shortly: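 HEK 293T cells stably bearing CRE-bla were plated at 2,000 cells per well and rested 18 h. Compounds, positive controls or DMSO were added for 3 h at 37 C. LiveBLAzer B/G substrate was then loaded for 2 h at room temperature.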
Assay [19] can be described thus: cAMP Responsive Elements (CRE) small molecule antagonists, cell-based qHTS assay (AID 1963591; active = well fitted inhibition curve with a large enough effect in the signal ratio in the repeat runs, not every such curve was filed as active; the % refers to the signal ratio). Put shortly:
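First, CRE-bla HEK293T cells settled 18 h at 37 C. Next, compound and 0.25 uM final NKH477 were applied for 3 h. Last, LiveBLAzer B/G substrate was loaded for 2 h at room temperature.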

Here are results for six compounds from PubChem BioAssay (Tox21).

Several values for one entry are separate records, joined by “and”; a condition that tells them apart may be missing. Identical values can stand only once. Inconclusive results are not listed. Activity calls are given as the source filed them. Unless noted, calls follow the shape of the full dose curve.

Chain of Muscarinic acetylcholine receptor M1 (Homo sapiens) (P11229 whole entry, looked up): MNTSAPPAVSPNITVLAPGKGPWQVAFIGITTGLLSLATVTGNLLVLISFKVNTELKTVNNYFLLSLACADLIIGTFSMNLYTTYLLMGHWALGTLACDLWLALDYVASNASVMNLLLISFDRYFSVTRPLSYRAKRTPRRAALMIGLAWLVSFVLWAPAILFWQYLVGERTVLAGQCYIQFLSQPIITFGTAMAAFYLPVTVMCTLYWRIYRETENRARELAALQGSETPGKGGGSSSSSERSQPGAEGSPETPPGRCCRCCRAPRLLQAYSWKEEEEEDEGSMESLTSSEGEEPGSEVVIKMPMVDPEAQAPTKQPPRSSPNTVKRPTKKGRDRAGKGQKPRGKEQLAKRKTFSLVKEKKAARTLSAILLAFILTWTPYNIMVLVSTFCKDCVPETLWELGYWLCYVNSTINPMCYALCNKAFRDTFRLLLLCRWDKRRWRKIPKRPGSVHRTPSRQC
Chain of 5-hydroxytryptamine receptor 2A (Homo sapiens) (P28223 whole entry, looked up): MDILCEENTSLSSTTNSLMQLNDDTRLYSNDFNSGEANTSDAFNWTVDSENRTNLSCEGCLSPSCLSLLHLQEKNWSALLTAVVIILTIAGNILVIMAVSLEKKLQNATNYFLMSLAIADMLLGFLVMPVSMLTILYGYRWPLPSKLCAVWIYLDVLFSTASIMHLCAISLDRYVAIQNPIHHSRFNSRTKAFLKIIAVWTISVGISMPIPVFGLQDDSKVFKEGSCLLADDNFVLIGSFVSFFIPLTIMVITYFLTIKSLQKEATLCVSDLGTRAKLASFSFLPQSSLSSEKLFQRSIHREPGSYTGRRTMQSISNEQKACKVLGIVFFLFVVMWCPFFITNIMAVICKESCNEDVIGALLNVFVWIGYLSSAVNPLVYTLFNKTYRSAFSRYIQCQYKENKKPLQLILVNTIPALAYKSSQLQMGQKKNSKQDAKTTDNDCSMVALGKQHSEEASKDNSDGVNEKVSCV
Chain of Beta-2 adrenergic receptor (Homo sapiens) (P07550 whole entry, looked up): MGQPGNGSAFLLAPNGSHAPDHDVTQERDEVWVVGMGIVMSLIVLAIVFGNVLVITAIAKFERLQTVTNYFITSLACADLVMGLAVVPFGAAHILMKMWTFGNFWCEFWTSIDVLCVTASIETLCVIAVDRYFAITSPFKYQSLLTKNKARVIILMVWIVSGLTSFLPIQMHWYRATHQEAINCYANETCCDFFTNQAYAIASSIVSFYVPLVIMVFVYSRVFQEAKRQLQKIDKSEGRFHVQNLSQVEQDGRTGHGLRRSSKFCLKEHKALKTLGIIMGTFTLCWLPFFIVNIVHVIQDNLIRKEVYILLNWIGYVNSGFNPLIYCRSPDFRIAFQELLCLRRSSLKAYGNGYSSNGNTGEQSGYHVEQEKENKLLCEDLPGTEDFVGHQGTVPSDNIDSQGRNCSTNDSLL
Chain of D(2) dopamine receptor (Homo sapiens) (P14416 whole entry, looked up): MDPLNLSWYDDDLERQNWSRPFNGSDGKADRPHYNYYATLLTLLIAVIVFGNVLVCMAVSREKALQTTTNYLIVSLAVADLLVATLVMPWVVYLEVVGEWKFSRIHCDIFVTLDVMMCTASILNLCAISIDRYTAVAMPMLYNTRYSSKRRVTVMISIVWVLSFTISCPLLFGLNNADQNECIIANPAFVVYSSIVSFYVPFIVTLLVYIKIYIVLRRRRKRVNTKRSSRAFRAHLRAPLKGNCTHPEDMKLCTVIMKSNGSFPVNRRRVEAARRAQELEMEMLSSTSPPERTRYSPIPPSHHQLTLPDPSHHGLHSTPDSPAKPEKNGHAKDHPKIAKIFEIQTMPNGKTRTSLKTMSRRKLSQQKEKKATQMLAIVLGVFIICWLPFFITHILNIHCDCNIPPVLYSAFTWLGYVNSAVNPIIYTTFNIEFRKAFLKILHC
Chain of Gonadotropin-releasing hormone receptor (Homo sapiens) (P30968 whole entry, looked up): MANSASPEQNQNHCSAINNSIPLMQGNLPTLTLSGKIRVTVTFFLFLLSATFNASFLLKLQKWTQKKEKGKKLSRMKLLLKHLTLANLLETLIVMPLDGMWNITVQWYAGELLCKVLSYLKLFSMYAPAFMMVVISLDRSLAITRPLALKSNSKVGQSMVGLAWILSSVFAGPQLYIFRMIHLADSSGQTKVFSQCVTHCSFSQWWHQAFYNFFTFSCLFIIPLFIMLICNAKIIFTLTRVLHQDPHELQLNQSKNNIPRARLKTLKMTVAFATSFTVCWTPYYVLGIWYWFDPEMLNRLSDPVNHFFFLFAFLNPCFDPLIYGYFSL

On to `CCOCN(C(=O)CCl)c1c(C)cccc1CC`, for which the Potency entry in assay [1], in assay [3], in assay [4], in assay [5], in [6] and in assay [7] was “inactive” throughout. Further, the Potency entry in [8], in assay [9], in assay [10], in assay [11], in assay [12] and in [13] was “inactive” throughout. Besides, the Potency result in assay [14] and in [15] was “inactive” in each case. Moreover, in assay [2], the Potency is 25.8 µM (active) and 68.6 µM (active).
On to `CC(C)C1(C)N=C(c2nc3ccccc3cc2C(=O)O)NC1=O` (configuration not stated), for which the Potency result in assay [1], in assay [2], in [3], in assay [4], in assay [5] and in [6] was “inactive” throughout. In addition, the Potency entry in [7], in assay [8], in assay [9], in assay [16], in assay [10] and in [11] was “inactive” in each case. In addition, the Potency entry in assay [17], in assay [12], in assay [18], in assay [19], in assay [13] and in assay [14] was “inactive” throughout. Moreover, in [15], the Potency result is “inactive”.
With `Clc1ccc(Cl)cc1`, the Potency result in assay [1], in assay [2], in [3], in [4], in assay [5] and in [6] was “inactive” each time. Further, the Potency result in assay [7], in [8], in assay [9], in [16], in assay [10] and in [11] was “inactive” each time. The Potency entry in [17], in [12], in [19], in [13], in assay [14] and in assay [15] was “inactive” each time.
Consider `CCC(=O)OC1(c2ccccc2)CCN(C)CC1`, for which the Potency entry in assay [1], in assay [2], in [3], in assay [4], in [5] and in assay [6] was “inactive” each time. Further, the Potency result in [7], in [8], in [9], in [16], in assay [10] and in assay [11] was “inactive” in each case. The Potency result in assay [17], in assay [12], in assay [19], in assay [13] and in assay [15] was “inactive” each time.
Consider `CNC(=O)Oc1ccccc1OC(C)C`, for which the Potency entry in [1], in assay [2], in assay [3], in assay [4], in [5] and in [7] was “inactive” in each case. Besides, the Potency result in [16], in assay [10], in assay [11], in assay [17], in [12] and in assay [18] was “inactive” each time. For the same compound, the Potency entry in assay [19], in assay [13], in [14] and in assay [15] was “inactive” in each case.
`O=S(=O)(O)C(F)(F)C(F)(F)C(F)(F)C(F)(F)C(F)(F)C(F)(F)F`: the Potency entry in assay [1], in assay [2], in assay [3], in assay [4], in assay [5] and in assay [6] was “inactive” each time. Also, the Potency result in assay [7], in [8], in [9], in assay [16], in [10] and in [11] was “inactive” throughout. Further, the Potency entry in assay [17], in assay [12], in [19], in assay [13] and in [15] was “inactive” throughout.
